Measured values as given in PubChem BioAssay AID1259313 (Sanford-Burnham Center for Chemical Genomics, 2017).
Out of some 340,000 compounds screened, about 8,500 (2.5%) were called active. Shown is part of a subset that was picked to be rich in actives. Unmarked numbers belong to inactive results.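 The calls were made as follows: active = melting temperature shift of at least 10% of the positive control shift, at one fixed dose; inactive = the rest.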

test system: Glutamate receptor ionotropic, NMDA 3A (GRIN3A) ligand-binding domain; experiment: binders of NR3A ligand-binding domain, primary screen, biophysical, differential scanning fluorimetry, uHTS (AID 1259313); conditions: NR3A LBD differential scanning fluorimetry, at 25 µM, hits give high values, 0% = protein alone, 100% = glycine-bound protein

| Compound | Tm shift relative to glycine control |
| --- | --- |
| COCCNc1nc(N)c([N+](=O)[O-])c(N2CCCCCC2)n1 | 0.58% |
| Cc1cccc(CSc2ccc(-c3cccs3)nn2)c1 | -7.55% |
| CCOC(=O)c1c(C)oc2cc(Sc3ccccc3)c(O)c(O)c12 | 1.87% |
| CSc1ccccc1NC(=O)CN(C)CC(=O)Nc1ccc(Cl)cc1[N+](=O)[O-] | 2.47% |
| COc1ccc(NC(=O)Nc2ccc3nc(C)c(C)nc3c2)cc1 | 19% (active) |
| COC(=O)CNS(=O)(=O)c1ccc(Cc2ccc(S(=O)(=O)NCC(=O)OC)cc2)cc1 | 1.25% |
| CCCc1nc(SCC(=O)Nc2ccc(S(=O)(=O)N(C)C)cc2)c2ccccc2n1 | 17.5% (active) |
| Cc1ccc(S(=O)(=O)N(C)c2ccc(OCC(=O)NC3=NCCS3)cc2)cc1 | -0.31% |
| COc1ccc(CNC(=O)c2ccc(Br)s2)cc1OC | 1.11% |
| CCCCNC(=O)CSc1nc2ccc(NC(=O)CSc3nnc(COc4ccccc4C)n3C)cc2s1 | -6% |
| O=C(Nc1nnc(CCN2CCCCC2)s1)c1cccc(Cl)c1 | -1.3% |
| CCc1nc(Nc2ccc3nccnc3c2)c2oc3ccccc3c2n1 | -14.2% |
| CC(C)c1nnc(NC(=O)C2CC(=O)N(CCc3ccc(F)cc3)C2)s1 (stereo not drawn) | -0.27% |
| COc1cc(C(=O)N2C(=O)c3cccc(N)c3C2=O)cc(OC)c1OC | -1.08% |
| O=C1c2cccc3cccc(c23)C(=O)N1c1cccc(O)c1 | 3.66% |
| O=C(O)c1ccccc1N=N/C(=N/Nc1cc(S(=O)(=O)O)ccc1O)c1ccccc1 | 25.2% (active) |
| O=C(Nc1ccc2c(c1)CCC2)c1cccc(S(=O)(=O)N2CCN(c3ccc(F)cc3)CC2)c1 | 2.49% |
| Cc1ccc(CN2CCC(N3CCC(C(=O)NCC4CCCO4)CC3)CC2)o1 (stereo not drawn) | 0.34% |
| Cc1ccc(-c2cccc([C@H]3[C@@H]4C=CC[C@@H](C)[C@@H]4C(=O)N3Cc3ccccc3)c2)cc1 | 15.4% (active) |
| Cc1cccc(OCCNC(=S)NC(=O)c2cccnc2)c1 | 1.46% |
| O=C(COc1ccccc1)Nc1ccc(F)cc1 | -8.63% |
| Cc1ccc(NC(=O)Nc2ccc3oc(C)nc3c2)cc1 | -7.01% |
| C#CCOCCOCCOCCNc1nc(N2CCN(C(=O)[C@H](C(C)C)n3cc(CCO)nn3)CC2)nc(N2CCN(C(=O)[C@H]([C@@H](C)CC)n3cc(CCCN=C(N)N)nn3)CC2)n1 | 1.78% |
| Cn1cccc1/C=C1\SC(=S)N(NC(=O)c2ccc(Cl)cc2)C1=O | 8.58% |

| Compound | Tm shift relative to glycine control |
| --- | --- |
| COc1ccc(/C=C/C(=O)c2ccc(NS(=O)(=O)c3ccc(C)cc3)cc2)cc1O | 24.6% (active) |
| CN1CCN(C(=O)c2ccc(-c3ccc(Br)cc3)o2)CC1 | 1.11% |
| Cc1cccc(-n2c(C)cc(/C=N\NC(=O)c3cccs3)c2C)c1 | 11.5% (active) |
| Cc1cc(Cl)c(S(=O)(=O)NCCC(=O)O)cc1OCC(N)=O | -2.09% |
| O=C(CNC(=O)Cc1ccccc1)N=Nc1c(O)[nH]c2ccc(Br)cc12 | -9.04% |
| O=S(=O)(Nc1ccc(-n2cnnn2)cc1)c1ccc(Cl)cc1 | 0.42% |
| S=C(Nc1cccc(Cl)c1)Nc1ccc2cn[nH]c2c1 | 13% (active) |
| CCOc1ccc(NC(=O)CN(C)C(=O)COc2cccc(CC)c2)cc1OCC | 3.14% |
| O=C(NCCc1ccc(Cl)cc1Cl)c1cc([N+](=O)[O-])c[nH]c1=O | -10.1% |
| NC(=O)Cc1ccc2sc(-c3ccccc3)nc2c1 | -2.6% |
| O=C(NCCc1c[nH]c2ccc(Cl)cc12)c1ccc([N+](=O)[O-])cc1 | 17.5% (active) |
| S=c1[nH]nc(-c2cccs2)n1/N=C/c1cn(-c2ccccc2)nc1-c1ccc(Cl)cc1 | 15.2% (active) |
| Cc1ccc(/C=N/NC(=O)CN2CCN(Cc3ccccc3)CC2)s1 | -1.47% |
| CCN(CC(=O)Nc1cc(Cl)ccc1C)C(=O)CN1C(=O)NC2(CCCC2)C1=O | 0.97% |
| CCc1ccc(CN(C)C(=O)C2CCC(=O)N(Cc3cccc(OC)c3)C2)nc1 (stereo not drawn) | 1.62% |
| CSc1cc(C)[nH]c(=O)n1 | 1.65% |
| Cc1ccc(CNC(=O)CSc2nnc3c(n2)[nH]c2ccc(F)cc23)cc1 | 2.6% |
| CCCCNC(=O)c1ccccc1NC(=O)c1ccccc1N(C)S(C)(=O)=O | 0.62% |
| CCCn1c(=N)n(CC(=O)c2ccc(Cl)c(Cl)c2)c2ccccc21 | -6.05% |
| O=C(CSc1nc(-c2ccccc2)cs1)Nc1cccc([N+](=O)[O-])c1 | 34.4% (active) |
| CCOC(=O)c1cc2c(=O)[nH]c(C(Cl)(Cl)Cl)nc2o1 | 5.2% |
| CC(=O)NS(=O)(=O)c1ccc(NC(=O)/C=C/c2ccccc2Cl)cc1 | -4.31% |
| O=C(Nc1ccnc(-c2ccncc2)n1)c1cccs1 | -0.64% |
| COc1cccc(CN(C)CC(O)COC(c2ccccc2)c2ccccc2C)c1 (stereo not drawn) | -2.39% |

| Compound | Tm shift relative to glycine control |
| --- | --- |
| CCc1ccc(Oc2coc3cc(O)ccc3c2=O)cc1 | -1.09% |
| O=C(CN1CCN(S(=O)(=O)c2ccc(F)cc2)CC1)Nc1ccccc1F | -1.4% |
| O=C(CN1C(=O)CC(c2ccccc2)S(=O)(=O)c2ccccc21)NC1CCCC1 (stereo not drawn) | -2.04% |
| O=C1CCC(C(=O)N2CCCCO2)CN1Cc1cccc(C(F)(F)F)c1 (stereo not drawn) | 0.67% |
| COc1cc2ccccc2cc1C(=O)Nc1ccc(NC(=O)c2cccs2)cc1 | 28.6% (active) |
| COC(=O)CSc1ccc2nnc(CCNS(=O)(=O)c3ccc(C)cc3)n2n1 | -0.94% |
| O=C(COC(=O)c1cc(=O)[nH]c2ccccc12)NCc1cccc(Cl)c1 | -0.85% |
| C=CCC1(CC=C)CCCN1C(=O)c1cc(COc2ccc(-n3cncn3)cc2)on1 | 1.48% |
| C=CCC1(C#N)C(=S)NC(C)=C(C(=O)OCC)C1c1ccccc1 (stereo not drawn) | -1.45% |
| COC(=O)C1=C(C)N(C)C(=S)NC1c1ccccc1 (stereo not drawn) | 1.46% |
| COc1ccc2oc(-c3cccc(NC(=O)CSc4ccc(Cl)cc4)c3)nc2c1 | 13.7% (active) |
| CCCOP(=O)(c1ccc(N(C)C)cc1)C(O)c1cc(OC)c(OC)c(OC)c1 (stereo not drawn) | 3.76% |
| COc1cc(/C=C/C(=O)OCC(=O)Nc2cccc(Oc3ccccc3)c2)ccc1O | 16.3% (active) |
| Cc1c(NC(=O)c2c([N+](=O)[O-])cnn2C)c(=O)n(-c2ccccc2)n1C | -0.61% |
| COc1ccc(/C=N/NC(=O)c2ccncc2)cc1CN1CCCc2ccccc21 | -8.86% |
| O=C(CN1CCN(c2ccc(F)cc2)CC1)Nc1cccc(C(F)(F)F)c1 | -4.33% |
| COc1ccccc1CNC(=O)CNC(=O)c1cn(-c2ccccc2OC)c(=O)c2ccccc12 | -0.54% |
| Cc1sc(NC(=O)C2=COCCO2)c(C#N)c1C | -1.88% |
| CC(C(=O)c1ccc(-c2ccccc2)cc1)[n+]1cccc(Br)c1 (stereo not drawn) | -2.4% |
| C=C(C)CNC(=S)/N=c1\scc(C)n1CC | 0.78% |
| CS/C(=C\[N+](=O)[O-])Nc1ccc(C)cc1 | -1.04% |
| Cc1cc(C)nc(-n2nc(C)cc2NC(=O)c2ccc(F)cc2F)n1 | -2.66% |
| COCC1CCN(C(=O)c2ccc3oc(Cc4ccccc4)nc3c2)C1 (stereo not drawn) | -2.47% |
| O=C(Nc1ccc(C(=O)N2CCOCC2)cc1)Nc1cccc(C(F)(F)F)c1 | -5.51% |

| Compound | Tm shift relative to glycine control |
| --- | --- |
| COc1ccc(NC(=O)C(=O)NCC(=O)Nc2cccc(C(F)(F)F)c2)cc1 | 7.67% |
| CCNS(=O)(=O)c1ccc(NC(=O)Nc2cccc(C(F)(F)F)c2)cc1 | 38.8% (active) |
| CC1(c2ccccc2)NC(=O)N(CC(=O)Nc2cc(Cl)ccc2N2CCOCC2)C1=O (stereo not drawn) | 0.96% |
| Cc1cc(CN(C)C(=O)c2cc(COc3ccc(C)c(C)c3)on2)n[nH]1 | -0.56% |
| CN(C)/C=C(/C(=O)c1ccc(Cl)c(Cl)c1)c1nnnn1-c1ccccc1 | -0.1% |
| NS(=O)(=O)c1ccc(N=Nc2c(O)[nH]c3ccc(Br)cc23)cc1 | 23.4% (active) |
| CCCCc1cc(=O)oc2cc(C)cc(OCc3nn[nH]n3)c12 | 14.2% (active) |
| NS(=O)(=O)c1ccc(NC(=O)/C=C/c2ccccc2Cl)cc1 | 22.5% (active) |
| Cn1cc(/C=C/C(=O)N2CCCC(C(=O)c3ccc(C(F)(F)F)cc3)C2)cn1 (stereo not drawn) | 1.32% |
| C[C@H](O)[C@@H]1C(=O)N2CCc3ccc(N4CCOCC4)cc3[C@@H]2C[C@@H]1N(C)C(=O)C(C)(C)C | -1.15% |
| O=C1CN(C(=O)c2cc(F)cc(F)c2)c2ccccc2N1 | -2.16% |
| O=[N+]([O-])c1ccc(COc2ccccc2CN2CCOCC2)cc1 | -1.9% |
| Cc1ccc(N(C(=O)C(F)(F)F)C(C(=O)NC2CCCCC2)c2ccncc2)cc1C (stereo not drawn) | -1.17% |
| COc1ccc(NS(=O)(=O)c2cc(C(=O)Nc3ccccc3C(=O)O)ccc2C)cc1 | 1.75% |
| COc1ccccc1C(=O)NC(CCSC)C(=O)N1CCN(C(C)=O)CC1 (stereo not drawn) | -1.22% |
| O=C(Nc1ccc(Cl)cc1)Nc1ccc(C(=O)N2CCOCC2)cc1 | 2.25% |
| O=C(CSc1nc2ccc([N+](=O)[O-])cc2[nH]1)c1ccc(Cl)cc1 | 18.5% (active) |
| O=c1c2ccccc2ncn1/N=C/c1ccccc1 | -2.01% |
| Cc1nn(Cc2ccc(Cl)cc2)c(Cl)c1/C=N/NC(=O)CNc1ccccc1F | 16.1% (active) |
| CC(C)(Oc1ccc(Cl)cc1)C(=O)OCC(=O)NCCc1ccc(S(N)(=O)=O)cc1 | -1.31% |
| CC(=O)[C@@]12O[C@@H]1C[C@H]1[C@@H]3CC[C@H]4C[C@@H](O)CC[C@]4(C)[C@H]3CC[C@@]12C | 0% |
